Results on 69 molecules are retold here after PubChem BioAssay AID488890 (Southern Research Specialized Biocontainment Screening …, 2010).

The structures appear in SMILES notation. Hit rate of the full screen: of about 320,000 compounds, about 1,300 (0.41%) were called active. Roughly 3% stayed inconclusive and do not appear here. The rule behind the calls is not given here. Not all results are given here. Results with a measured potency or affinity are listed apart.

The nature of this test: growth inhibition of non-replicating M. tuberculosis (AID 488890).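 Note: plate controls were DMSO cells for no effect and high antibiotic wells for full effect.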 As to conditions: Mycobacterium tuberculosis non-replicating, at 25 µM, stronger effect = higher value.
Broadly, the inhibition is the relative decrease from the control value, in per cent. On to `Cn1c(SCc2cccnc2)nc2cccnc21`, for which the inhibition is -20.7%. The value for `CC/C(=N\N=C1\SC(C)C(=O)N1Cc1ccco1)c1ccccc1` (centres undefined) was 32%. The figure for `COc1ccccc1CNC(=O)c1cnn2c(C(F)F)cc(C)nc12` is 24.9%. Regarding `COc1ccccc1N1CCN(S(=O)(=O)CCNC(=O)C2CC2)CC1`, the inhibition was -6.08%. For the molecule `COc1ccc(-c2cc(C(F)F)n3ncc(C(=O)Nc4cnn(Cc5ccccc5)c4)c3n2)cc1`, the inhibition is -6.39%. The figure for `O=[N+]([O-])c1ccc(Cc2nnc(-c3ccccc3Cl)o2)cc1` is 34.9%. Regarding `c1ccc(OCc2nnc(-c3ccccc3)o2)cc1`, the inhibition was found to be 62.3%. The figure for `Clc1ccccc1OCc1nnc(-c2ccccc2Br)o1` is 29.1%. On to `c1ccc(CN2CCN(Cc3nnc(-c4ccccc4)o3)CC2)cc1`, for which the inhibition was determined as 30.8%. The figure for `Fc1ccc(-c2nnc(Cc3nnc(-c4ccc(F)cc4)o3)o2)cc1` is -8.26%; for `COc1ccc(OC)c(NCc2nnc(-c3ccccc3)o2)c1` it is 77%. As for `Cc1cccc(NCc2ccccc2O)c1C`, the inhibition is 12.1%.

On to `O=[N+]([O-])c1ccc(Cc2nnc(-c3ccc(F)cc3)o2)cc1`, for which the inhibition amounted to 72.1%.

In the case of `O=C(Nc1nn(Cc2ccc(Cl)cc2)cc1Br)c1ccc(COc2ccccc2Cl)o1`, the inhibition is 44.8%. Consider `CCc1cc(CC)c(/C=N/NC(N)=O)c(CC)c1`, for which the inhibition turned out to be 6.49%. The value for `COc1ccc(-n2cnc3sc4c(c3c2=O)CCCC4)cc1` was 26%. The figure for `CC(C)c1nnc(NC(=O)CN2C(=O)c3ccccc3C2=O)s1` is -1.11%; for `Cc1ccc(-n2ncc(C(=O)N3CCN(C(=O)c4ccco4)CC3)c2C2CCN(C(=O)OC(C)(C)C)CC2)cc1C` it is -1.31%; for `O=C(C1CCC1)N1CCc2cc(S(=O)(=O)NCCCN3CCCCC3)ccc21` it is -2.13%. With `CCOC(=O)c1c(NC(=O)Nc2ccc(F)cc2)sc2c1CCN(C)C2`, the inhibition was 0.96%. The value for `C=CCn1c(O)c(C(CC)=NCCc2c[nH]c3ccccc23)c(=O)[nH]c1=O` was 18.7%. The figure for `Clc1ccc(-c2nnc(C3CC3)o2)cc1` is 63%; for `O=[N+]([O-])c1cccc(-c2nnc(C3CC3)o2)c1` it is 8.89%. On to `COc1cc(NC(=O)c2ccc(Cl)cc2)c(Cl)cc1NC(=O)c1cccnc1`, for which the inhibition was -8.85%. The value for `Cc1ccccc1CN1CCC(C(=O)Nc2ccc(Oc3cccnc3)cc2)CC1` was 30.1%; that for `COc1cccc(O)c1CN1CCC(C(=O)Nc2ccc(Oc3cccnc3)cc2)CC1` was 19.3%; that for `CC1Cc2ccccc2N1C(=O)CO/N=C/c1ccccc1OC(F)F` (centres undefined) was -12.1%. Consider `C=CCn1c(O)c(N=NC(=O)C(O)c2ccccc2)c2ccccc21` (centres undefined), for which the inhibition amounted to 15.4%. The figure for `CC(C)(C)NC(=O)CN(C(=O)c1snc(C(=O)NC2CCCCC2)c1N)c1ccc(F)cc1` is -3.77%; for `CC(OC(=O)c1snc(C(=O)NC2CCCCC2)c1N)C(=O)NC(C)(C)C` (centres undefined) it is 48.2%. The value for `CC(OC(=O)c1snc(C(=O)NC2CCCCC2)c1N)C(=O)NC1CCCCC1` (centres undefined) was -11.8%; that for `CCOC(=O)c1snc(C(=O)NC2CCCCC2)c1N` was 64.4%; that for `C/C(=N\NC(=O)C(C)Nc1cccc(Cl)c1)c1ccc([N+](=O)[O-])cc1` (centres undefined) was 6.72%. The value for `Cc1ccc2oc(=O)c3cnn(CC(=O)NCCC(C)C)c3c2c1` was -1%; that for `COCCN1C(=O)N[C@@H](c2ccccc2)[C@@H](C(=O)OC)[C@H]1C` was -23.2%. For the molecule `CC(C)NC(=O)C(c1ccc(F)cc1)N(C(=O)CCC(=O)Nc1ccccn1)C1CCCCC1` (centres undefined), the inhibition is -1.84%. With `O=C1Nc2ccccc2C1Cc1ccccc1` (centres undefined), the inhibition was found to be 24.6%.

For the molecule `FC(F)(F)c1cc(CO[C@@H]2CCCN[C@@H]2c2ccccc2)cc(C(F)(F)F)c1`, the inhibition stood at 63.4%. The figure for `CCOc1ccc(Br)cc1/C=N/NC(=O)c1ccncc1` is 73.7%; for `Cc1ccc(NC(=O)COC(=O)Cc2c[nH]c3ccccc23)cc1C` it is 35.7%; for `COc1ccc(C(=O)NCCc2c[nH]c3ccccc23)cc1` it is 25.8%.

Take `O=C(COC(=O)Cc1c[nH]c2ccccc12)Nc1cccc2ccccc12`: the inhibition came to 2.45%.

For `COc1ccc(NC(=O)COC(=O)CCCc2c[nH]c3ccccc23)cc1OC`, the inhibition amounted to 16.1%. Turning to `COc1ccc(CNC(=O)CCc2c[nH]c3ccccc23)cc1`, the inhibition is -7.3%. The value for `CS(=O)(=O)c1ccc(Cl)c(NC(=O)COC(=O)CCc2c[nH]c3ccccc23)c1` was 74.8%; that for `CS(=O)(=O)c1ccc(Cl)c(NC(=O)COC(=O)Cc2c[nH]c3ccccc23)c1` was -10%.

For `Cc1cccc(NC(=O)COC(=O)Cc2c[nH]c3ccccc23)c1C`, the inhibition was determined as 6.74%. The value for `CCc1ccccc1N(C(=O)c1snc(C(N)=O)c1N)C(C(=O)NCC1CCCO1)c1ccc(C)o1` (centres undefined) was 37.2%; that for `C[C@H]1COC(=O)[C@H](Cc2ccc(F)cc2)C/C=C\C[C@H](CC(=O)NCCO)C(=O)N1` was 6.21%. The value for `CCCCN(C(=O)C1CCC1)c1c(N)n(CCC)c(=O)[nH]c1=O` was -13.3%; that for `COc1cc(OC)c(C2=NOC(C(=O)NCc3cccnc3)C2)cc1Cl` (centres undefined) was 2.26%. As to `COc1ccc(NC(=O)c2coc3ccccc23)cc1OC`, the inhibition is 48.1%.

Regarding `C[C@H](OC(=O)N1CCN(C(c2ccccc2)c2ccccc2)CC1)[C@@H]1O[C@@]2(C)CCC[C@H]1O2`, the inhibition amounted to 3.49%. For the molecule `COCCN1C(=O)c2ccccc2C(C(=O)N2CCN(c3ccccc3)CC2)C1c1ccc(F)cc1` (centres undefined), the inhibition came out at 30%. `Cc1ccnc(NC(=O)CCCc2c[nH]c3ccccc23)c1`: the inhibition was found to be 11.4%. For the molecule `NS(=O)(=O)c1cccc(NC(=O)COC(=O)CCCc2c[nH]c3ccccc23)c1`, the inhibition is 7.86%. The figure for `COc1cccc(NC(=O)COC(=O)CCCc2c[nH]c3ccccc23)c1` is 58.5%; for `CC(=O)Nc1ccc(NC(=O)COC(=O)CCCc2c[nH]c3ccccc23)cc1` it is 13.7%; for `Cc1ccc(NC(=O)CCc2c[nH]c3ccccc23)nc1` it is 65.6%. The value for `O=C(COC(=O)c1c[nH]c2ccccc12)Nc1ccc([N+](=O)[O-])cc1` was -4.96%; that for `COc1ccc2cc(C3CC(c4cccs4)=NN3C(C)=O)c(Cl)nc2c1` (centres undefined) was -4.81%.

For the molecule `CCCCc1nc2c(=O)[nH]c3ccccc3c2o1`, the inhibition was -16.6%.

Regarding `CCCc1nc2c(=O)[nH]c3ccccc3c2o1`, the inhibition is -9.47%.

With `CNCc1ccccc1Sc1ccc(O)c(O)c1`, the inhibition was 33.3%. `CNCc1ccccc1Sc1cccc(O)c1`: the inhibition is -3.89%.

`COc1ccc(CCNC(=O)COc2ccc(-c3ccc(C#N)cc3)cc2)cc1`: the inhibition is 72.4%. Take `CC(=O)NCCOc1ccc2oc3ccccc3c2c1`: the inhibition is 5.68%. The figure for `CC(=O)Nc1ccc(NC(=O)COc2ccc(-c3ccc(C#N)cc3)cc2)cc1` is -7.55%; for `O=C(O)COc1ccc2oc3ccccc3c2c1` it is 3.49%.
